Values joined by “and” are separate entries in the source; they are usually repeats but may differ in a detail not shown here. Equal values may be shown once. About 2,000 (36%) of roughly 5,500 compounds were called active. Inconclusive results (about 18%) are left out. Cut-off read from the data, not from the text of the source: active = normalized growth mostly below about 0.91 (no sharp cut-off); inconclusive = no clear call, values can overlap the other calls; inactive = mostly above about 0.92. The list shows a part of the results.
Experiment: chemical genetic growth profiling, strain panel (AID 1159580);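 note: tested at 20 µM; growth read once vehicle control cultures reached saturation at 30 °C; 1 = growth at the plate median or of vehicle wells; lower values mean less growth of the strain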
Details: growth OD

Measured: normalized growth

COc1ccc2[nH]cc(CCN)c2c1
inactive: S. cerevisiae deletion strains, locus YJR043C, strain POL32, hits give low values 1.02 | S. cerevisiae deletion strains, locus YJR075W, strain HOC1, hits give low values 0.995 and 0.984 | S. cerevisiae deletion strains, locus YKL009W, strain mrt4, hits give low values 0.94 | S. cerevisiae deletion strains, locus YKL068W, hits give low values 0.986 | S. cerevisiae deletion strains, locus YKL085W, strain MDH1 (second series), hits give low values 0.991 | S. cerevisiae deletion strains, locus YKL085W, strain MDH1, hits give low values 0.991 | S. cerevisiae deletion strains, locus YKL160W, strain elf1, hits give low values 1 | S. cerevisiae deletion strains, locus YKL190W, strain CNB1, hits give low values 0.996 | S. cerevisiae deletion strains, locus YKR001C, strain vps1, hits give low values 0.987 | S. cerevisiae deletion strains, locus YKR026C, strain gcn3, hits give low values 0.988 | S. cerevisiae deletion strains, locus YKR091W, strain srl3, hits give low values 0.996 | S. cerevisiae deletion strains, locus YLL001W, strain dnm1, hits give low values 1 | S. cerevisiae deletion strains, locus YLL026W, hits give low values 0.997 | S. cerevisiae deletion strains, locus YLL041C, strain sdh2, hits give low values 0.991 | S. cerevisiae deletion strains, locus YLR027C, strain aat2, hits give low values 1 | S. cerevisiae deletion strains, locus YLR039C, strain RIC1, hits give low values 1.03 | S. cerevisiae deletion strains, locus YLR058C, strain SHM2, hits give low values 0.97 | S. cerevisiae deletion strains, locus YLR102C, strain apc9, hits give low values 0.982 | S. cerevisiae deletion strains, locus YLR221C, strain rsa3, hits give low values 0.969 | S. cerevisiae deletion strains, locus YLR258W, strain gsy2, hits give low values 0.997 | S. cerevisiae deletion strains, locus YLR262C, strain YPT6 (second series), hits give low values 0.999 | S. cerevisiae deletion strains, locus YLR262C, strain YPT6, hits give low values 0.989 | S. cerevisiae deletion strains, locus YLR268W, strain sec22, hits give low values 1.06 | S. cerevisiae deletion strains, locus YLR320W, strain mms22, hits give low values 0.965 | S. cerevisiae deletion strains, locus YLR330W, strain CHS5, hits give low values 0.995 | S. cerevisiae deletion strains, locus YLR342W, strain FKS1 (second series), hits give low values 0.991 | S. cerevisiae deletion strains, locus YLR342W, strain FKS1, hits give low values 1.01 | S. cerevisiae deletion strains, locus YLR357W, strain rsc2, hits give low values 0.991 | S. cerevisiae deletion strains, locus YLR370C, strain arc18, hits give low values 0.994 | S. cerevisiae deletion strains, locus YLR371W, strain rom2, hits give low values 0.974 | S. cerevisiae deletion strains, locus YLR384C, strain iki3, hits give low values 0.999 | S. cerevisiae deletion strains, locus YLR418C, strain cdc73, hits give low values 0.978 | S. cerevisiae deletion strains, locus YML016C, strain PPZ1, hits give low values 0.984 | S. cerevisiae deletion strains, locus YML032C, strain rad52, hits give low values 1 | S. cerevisiae deletion strains, locus YML120C, strain ndi1, hits give low values 1.01 | S. cerevisiae deletion strains, locus YML124C, strain tub3, hits give low values 0.984 | S. cerevisiae deletion strains, locus YMR058W, strain fet3, hits give low values 0.988 | S. cerevisiae deletion strains, locus YMR078C, strain ctf18, hits give low values 0.99 | S. cerevisiae deletion strains, locus YMR125W, strain sto1, hits give low values 0.992 | S. cerevisiae deletion strains, locus YMR129W, hits give low values 0.981 | S. cerevisiae deletion strains, locus YMR205C, strain PFK2, hits give low values 1.02 | S. cerevisiae deletion strains, locus YMR223W, strain ubp8, hits give low values 0.957 | S. cerevisiae deletion strains, locus YMR231W, strain pep5, hits give low values 0.994 | S. cerevisiae deletion strains, locus YMR263W, strain SAP30, hits give low values 0.981 and 0.985 | S. cerevisiae deletion strains, locus YMR307W, strain GAS1, hits give low values 0.947 | S. cerevisiae deletion strains, locus YNL067W, strain RPL9B, hits give low values 1.01 | S. cerevisiae deletion strains, locus YNL071W, strain lat1, hits give low values 1.01 | S. cerevisiae deletion strains, locus YNL128W, strain TEP1, hits give low values 0.975 | S. cerevisiae deletion strains, locus YNL153C, strain GIM3, hits give low values 1 | S. cerevisiae deletion strains, locus YNL175C, strain NOP13, hits give low values 1 | S. cerevisiae deletion strains, locus YNL197C, strain WHI3, hits give low values 0.99 | S. cerevisiae deletion strains, locus YNL209W, strain ssb2, hits give low values 1.01 | S. cerevisiae deletion strains, locus YNL224C, strain SQS1, hits give low values 0.982 | S. cerevisiae deletion strains, locus YNL233W, strain BNI4, hits give low values 1 | S. cerevisiae deletion strains, locus YNL248C, strain rpa49, hits give low values 0.972 | S. cerevisiae deletion strains, locus YNL250W, strain rad50, hits give low values 0.963 | S. cerevisiae deletion strains, locus YNL271C, strain bni1, hits give low values 0.996 | S. cerevisiae deletion strains, locus YNL298W, strain CLA4, hits give low values 0.971 | S. cerevisiae deletion strains, locus YNL307C, strain MCK1, hits give low values 0.989 | S. cerevisiae deletion strains, locus YNL322C, strain KRE1 (second series), hits give low values 1 | S. cerevisiae deletion strains, locus YNL322C, strain KRE1, hits give low values 0.991 and 0.992 | S. cerevisiae deletion strains, locus YNR049C, strain mso1, hits give low values 0.984 | S. cerevisiae deletion strains, locus YNR052C, strain pop2, hits give low values 0.976 | S. cerevisiae deletion strains, locus YOL006C, strain TOP1, hits give low values 1.03 | S. cerevisiae deletion strains, locus YOL012C, strain htz1 0.627 | S. cerevisiae deletion strains, locus YOL147C, strain pex11, hits give low values 0.987 | S. cerevisiae deletion strains, locus YOR001W, strain rrp6, hits give low values 0.931 | S. cerevisiae deletion strains, locus YOR061W, strain CKA2, hits give low values 0.965 | S. cerevisiae deletion strains, locus YOR069W, strain VPS5, hits give low values 0.983 | S. cerevisiae deletion strains, locus YOR070C, strain gyp1, hits give low values 0.979 | S. cerevisiae deletion strains, locus YOR080W, strain dia2, hits give low values 0.991 | S. cerevisiae deletion strains, locus YOR083W, strain WHI5 (second series), hits give low values 0.99 | S. cerevisiae deletion strains, locus YOR083W, strain WHI5, hits give low values 1.02 | S. cerevisiae deletion strains, locus YOR106W, strain vam3, hits give low values 1.02 | S. cerevisiae deletion strains, locus YOR136W, strain idh2, hits give low values 0.998 | S. cerevisiae deletion strains, locus YOR144C, strain elg1, hits give low values 0.985 | S. cerevisiae deletion strains, locus YOR184W, strain ser1, hits give low values 1.01 | S. cerevisiae deletion strains, locus YOR265W, strain rbl2, hits give low values 0.991 | S. cerevisiae deletion strains, locus YOR270C, strain vph1, hits give low values 0.957 | S. cerevisiae deletion strains, locus YOR290C, strain snf2, hits give low values 1.01 | S. cerevisiae deletion strains, locus YOR316C, strain cot1, hits give low values 0.994 | S. cerevisiae deletion strains, locus YPL051W, strain arl3, hits give low values 1.01 | S. cerevisiae deletion strains, locus YPL055C, strain LGE1, hits give low values 0.977 | S. cerevisiae deletion strains, locus YPL078C, strain atp4, hits give low values 1.02 | S. cerevisiae deletion strains, locus YPL106C, strain sse1, hits give low values 1.01 | S. cerevisiae deletion strains, locus YPL240C, strain hsp82, hits give low values 0.995 | S. cerevisiae deletion strains, locus YPL241C, strain CIN2, hits give low values 0.994 and 1.01 | S. cerevisiae deletion strains, locus YPR119W, strain clb2, hits give low values 0.989 | S. cerevisiae deletion strains, locus YPR141C, strain kar3, hits give low values 0.976 | S. cerevisiae deletion strains, locus YPR163C, strain tif3, hits give low values 0.995 | S. cerevisiae deletion strains, locus YPR167C, strain met16, hits give low values 0.989 | S. cerevisiae deletion strains, strain wtn01, hits give low values 1.02 | S. cerevisiae strains, strain wild type, hits give low values 0.984

Reference: PubChem BioAssay AID1159580 (chemical genetic matrix, 2015)
